In all, about 44,000 compounds went through this assay and about 340 (0.77%) were called active. Inconclusive results (about 5%) are left out. Calls come from the whole dose curve; as a rule, active = well fitted inhibition curve with a large enough effect; inconclusive = small, poorly fitted or top-dose-only effect; inactive = flat fitted curve, though single readings scatter. The entries come from a sample that favours actives as a whole.
assay: Acumen qHTS Assay for Inhibitors of the mTORC1 Signaling Pathway in MEF (Tsc2-/-, p53-/-) Cells: Sytravon; settings: phospho-rpS6 immunofluorescence/PI, 24 h; series mostly up to 38.3 µM; activity change, negative = inhibition: at the top concentration; note: nearly all actives have a fitted effect of over 50% in size;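 for activity change, negative = inhibition: plate controls were DMSO for no effect and rapamycin for full effect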
From the text: NIH Molecular Libraries Probe Production Centers Network [MLPCN] NIH Chemical Genomics Center [NCGC] MLPCN Grant: NS059428-01 Assay Submitter (PI): Blenis, John; Hoffman, Greg; Harvard University NCGC Assay Overview: The mammalian target of rapamycin (mTOR) is an intracellular serine/threonine kinase Aberrant regulation of mTOR signaling plays a causative role in a number of human diseases, including cancer, benign tumors such as lymphangioleiomyomatosis (LAM) and Tuberous Sclerosis Complex (TSC), and metabolic diseases such as diabetes and obesity. This project aims to identify inhibitors of ribosomal protein S6 (rpS6) phosphorylation. The phosphorylation of rpS6 is a key event downstream of mTOR activation. The assay uses a phospho-specific antibody of phospho-rpS6 to detect inhibitors of mTOR activation. Mutations in the Tsc1 and Tsc2 genes are the underlying genetic lesions responsible for TSC, causing constitutive activation of the mTORC1 pathway and leading to profound effects on cell metabolism. Aberrant metabolism in cancer has recently received significant attention as a target to develop therapeutic agents in the treatment of cancer.1 As Tsc2-/- cells have lost the ability to respond to energy and growth factor deprivation, these cells are unable to properly down regulate cellular biosynthetic processes in response to metabolic stress, and are thus extremely sensitive to glucose deprivation-induced death.2 A central goal of this project is to explore the unique cell survival and metabolic properties of cells with Tsc1 or Tsc2 by screening for compounds that selectively target the Tsc2-/- MEFs by screening both Tsc2-/- and WT MEF cell lines. We hope to better understand these aspects of TSC physiology in order to exploit them for therapeutic benefit.
NCGC Acumen Assay Protocol Summary: For quantitative high throughput analysis of mTORC1 signaling, we developed a cell-based assay for immuno-fluorescence based detection of rpS6 phosphorylation on the Acumen Explorer that will be used a platform for the primary small molecule screen. Mouse embryonic fibroblasts (MEFs) are cultured in 1536-well plates using DMEM + 10% FBS. Twenty-four hrs after plating, test compounds (solubilized in DMSO) are delivered and incubated with the cells for 24 hrs at 37 degree Celsius. Following the incubation, media with compound is aspirated and the cells are fixed in 4% paraformaldehyde (PFA) containing PBS + 0.2% TX-100. Next, PFA is aspirated, cells are washed two times with PBS plus 0.2% TX-100 and the cells are blocked for 1 hr at room temperature (blocking buffer: LiCOR Blocking Buffer plus 0.2% TX-100). […] Cells are washed two times with PBS plus 0.2% TX-100, and stained with 10 uM propidium iodide (PI) for 20-25 minutes for cell number measurement (1:500 dilution of Hoescht staining is also added for IN Cell imaging). The plates are scanned on the Acumen Explorer laser scanning instrument (TTP Labtech) using the 488nm laser for simultaneous excitation of the Alexa-488 and PI. […] The normalized phospho-S6 staining is calculated as the ratio of the integrated Alexa 488 intensity divided by the integrated PI intensity for the single concentration rapamycin control (7.5 nM) and DMSO columns. […] Inhibition of the pathway is defined based on the normalized phospho-S6 intensity in rapamycin treated cells. Active cells are defined as those with a normalized phospho-S6 staining above this threshold, and each treatment is reported as the % positive cells in the well, where thresholds are defined by selecting wells with the highest and lowest signal and differentiating between the % non-active and % active populations. In addition to the pathway specific phospho-S6 endpoint, the number of PI stained cells from the Acumen is recorded as a measure of cell viability. The primary screen was performed with a MEF cell line in a defined genetic background, Tsc2-/-, p53-/- cell line stably transfected with an empty vector control (Tsc2-/- MEF).
Potency is the fitted concentration of half-maximal effect.

Row | SMILES | activity change, negative = inhibition | Potency
1 | CCc1ccc(CNC(=O)c2cc3c(=O)n(CC)c4ccccc4c3s2)cc1 | -7.38% (inactive) | –
2 | CCc1cccc(NC(=O)c2cnc(N3CCOCC3)c3ccccc23)c1 | -16.5% (inactive) | –
3 | COc1ccc(-c2noc(CSc3nc4ccc(C)cc4[nH]3)n2)cc1 | 2.06% (inactive) | –
4 | COC(=O)c1cc(NC(=O)c2cnc(SC)nc2-c2ccccc2)cc(C(=O)OC)c1 | -1.13% (inactive) | –
5 | Cc1ccc(-c2nnc(Nc3cccc(Br)c3)c3ccccc23)cc1S(=O)(=O)NCC1CCCO1 (centres undefined) | -0.426% (inactive) | –
6 | Cc1cc(NC(=O)c2cccc(Cl)c2)ccc1-c1cc2ccccc2oc1=O | 1.45% (inactive) | –
7 | Cc1cc(C)c2oc(-c3cccc(NC(=O)c4cccc(F)c4)c3C)nc2c1 | 0.309% (inactive) | –
8 | CCN(C(=O)CSc1nnc(C)n2c1cc1occc12)c1ccccc1 | -2.15% (inactive) | –
9 | Cc1cc(NC(=O)CC(C)C)cc(-c2nc3ncccc3o2)c1O | 1.54% (inactive) | –
10 | CCc1ccc(CNC(=O)C2CCN(c3nn4cc(-c5ccc(F)cc5)nc4s3)CC2)cc1 | 4.71% (inactive) | –
11 | COc1ccc(N(CC(=O)NCCc2ccc(Cl)cc2)S(=O)(=O)c2c(C)nn(C)c2C)cc1 | -13.3% (inactive) | –
12 | Cc1ccc(NC(=O)c2cc3cc(C)ccc3n2C)cc1 | -1.67% (inactive) | –
13 | Cc1ccc(C)c(NC(=O)Cn2ccn(-c3ccc(F)cc3)c(=O)c2=O)c1 | -4.42% (inactive) | –
14 | Cc1ccc(C(=O)CC2(O)C(=O)N(CCc3ccccc3)c3ccc(Br)cc32)cc1 (centres undefined) | -4.49% (inactive) | –
15 | CCOc1cccc(CC(=O)N2CCc3c([nH]c4ccccc34)C2c2ccc(OC)cc2)c1OCC (centres undefined) | 9.34% (inactive) | –
16 | COc1ccc(C(F)(F)F)cc1NC(=O)c1sc2nc(-c3cccs3)ccc2c1N | – | 18.5 µM (active)
17 | CN(C)CCCn1c(-c2ccc(Cl)cc2)csc1=Nc1ccccc1 | -15.6% (inactive) | –
18 | O=C(NCc1ccccc1)c1cc(-c2cccc(Cl)c2)on1 | -24.7% (inactive) | –
19 | CCOc1ccccc1NC(=O)CSc1ncc(S(=O)(=O)c2ccc(C(C)(C)C)cc2)c(=O)[nH]1 | 1.68% (inactive) | –
20 | CCn1c(=O)c2cc(C(=O)NCCc3ccc(Cl)cc3)sc2c2ccccc21 | 1.55% (inactive) | –
21 | O=C(CC(NCc1cccnc1)C(=O)O)Nc1ccc(O)cc1 (centres undefined) | – | 14.7 µM (active)
22 | COCCNC(=O)CSc1nc(-c2ccccc2)[nH]c1-c1ccc(C)cc1 | -5.91% (inactive) | –
23 | Cc1ccc(Nc2nnc(-c3ccc(C)c(S(=O)(=O)N4CCCCC4)c3)c3ccccc23)cc1 | -1.69% (inactive) | –
24 | CCOc1ccc(N(CC)C(=O)c2cc3c(=O)oc4ccccc4c3s2)cc1 | 3.16% (inactive) | –
25 | Cc1cccc(CCNC(=O)c2ccc3c(c2)nc2n3CCC(C)C2)c1 (centres undefined) | 4.15% (inactive) | –

Row | SMILES | activity change, negative = inhibition | Potency
26 | Cc1nc2c(c(C)nn2-c2ccccc2)c(C)c1CCC(=O)NCCc1ccc(Cl)cc1 | 3.24% (inactive) | –
27 | COc1ccccc1NC(=O)CSC1=Nc2ccccc2C2=NC(CC(=O)NCc3cccs3)C(=O)N12 (centres undefined) | -4.43% (inactive) | –
28 | COc1cccc(C(=O)Nc2nnc(S(=O)(=O)N3CCOCC3)s2)c1 | 0% (inactive) | –
29 | O=C(CCSCc1ccccc1F)N1CCN(c2ccc(Cl)cc2)CC1 | 6.13% (inactive) | –
30 | O=C(NCCCO)C(=O)Nc1c2c(nn1-c1ccccc1)CSC2 | -1.8% (inactive) | –
31 | CCc1cccc(C)c1Nc1c(-c2ccc(N(C)C)cc2)nc2ncccn12 | – | 13.1 µM (active)
32 | CC(C)CCN(C(=O)Nc1ccc(Cl)c(Cl)c1)C(C)c1cccs1 (centres undefined) | 0% (inactive) | –
33 | CCCCN(C)S(=O)(=O)c1ccc(C(=O)Nc2sc3c(c2C(N)=O)CC(C)(C)NC3(C)C)cc1 | 0.0542% (inactive) | –
34 | O=c1cc(-c2ccccc2)n2c(SCc3ccccc3)nnc2[nH]1 | 0.0486% (inactive) | –
35 | Cc1ccc(Cl)cc1NC(=O)CCC(=O)N1CC(C)Sc2ccccc21 (centres undefined) | 0% (inactive) | –
36 | Cc1ccc(S(=O)(=O)c2nnn3c2nc(N2CCN(c4ccccc4F)CC2)c2cc(Cl)ccc23)cc1C | -0.0789% (inactive) | –
37 | COc1ccccc1NC(=O)c1sc2nc(C)c(C(=O)Nc3ccc(Cl)cc3)c(-c3ccc(Br)cc3)c2c1N | 0% (inactive) | –
38 | CCOc1ccc(NC(=O)c2ncoc2-c2ccco2)cc1 | 0% (inactive) | –
39 | Cc1nc2ccccn2c(=O)c1NC(=O)c1c(F)cccc1F | -4.9% (inactive) | –
40 | COc1ccc(CNc2nc(-c3ccc(Cl)cc3)nn2C(=O)c2ccccc2)cc1 | -3.64% (inactive) | –
41 | Cc1ccc(Cn2c(C)c3cnn(CC(=O)NCc4ccccc4)c(=O)c3c2C)cc1 | -12.7% (inactive) | –
42 | O=C(Nc1ccccc1Cl)N1CCC(CN2CCCCC2)CC1 | -6.23% (inactive) | –
43 | COc1cc(C(=O)Nc2ccc(OCc3cc(=O)n4cc(C)sc4n3)cc2)cc(OC)c1OC | -6.16% (inactive) | –
44 | Cc1ccc(OCC(=O)Nc2ccc(OCc3cc(=O)n4c(C)csc4n3)cc2)cc1C | -25% (inactive) | –
45 | COc1ccc(Br)cc1CNC(=O)c1cc(=O)[nH]c2ccc(S(=O)(=O)N3CCCC3)cc12 | 5.76% (inactive) | –
46 | COc1ccc(-c2nnc(SCC(=O)Nc3ccccc3C)o2)cc1OC | 3.97% (inactive) | –
47 | CCCCC(CC)CNC(=O)C1CCN(S(=O)(=O)c2cccc3nsnc23)CC1 (centres undefined) | 2.77% (inactive) | –
48 | CCCCOc1ccc(Cn2c(=O)oc3ccc(C)cc32)cc1OC | -1.14% (inactive) | –
49 | Cn1nnnc1SCCCNCc1ccc(Cl)cc1 | -9.59% (inactive) | –

From PubChem BioAssay AID493208 (National Center for Advancing Translational Sciences (NCATS), 2011)
